# Measurements: PubChem BioAssay
# Values joined by “and” are separate entries in the source; they are usually repeats but may differ in a detail not shown here. Equal values may be shown once. Inconclusive results are not listed. For part of these data: Entries with a potency or affinity are not part of this list. Active and inactive are the calls of the source. Rule as the data show it, unless noted: active = inhibition above about 80%; inactive = the rest. Where a SMILES comes first, the peptide text is derived from it. [ ]: non-standard residue; d: D form. The star is where a group is joined. Sta = CC(C)C[C@H](N)[C@@H](O)CC(=O)O; Isovaleryl = CC(C)CC(=O)*
# How the values were obtained:
# [1] = polyglutamine-triggered caspase-3 activation inhibitors, cell-based (AID 1583); conditions: polyglutamine-induced caspase-3 activation, cell assay; stronger effect = higher value;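 tested at 10 µM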
# [2] = suppressors of polyQ aggregation in yeast, 75Q-TubU reporter (AID 1593); conditions: Yeast 75Q polyglutamine aggregation reporter
# [3] = rescue of polyQ-huntingtin neuronal dysfunction in worms, whole organism, C. elegans mechanosensory neurons, N-terminal huntingtin (AID 1599); conditions: touch response, stronger effect = higher value
# [4] = inhibitors of mitochondrial cytochrome c release, biochemical, purified mitochondria (AID 1603); conditions: stronger effect = lower value;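 also: mouse liver mitochondria challenged with calcium chloride; signal normalized to the plate average as 100%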
# [5] = inhibitors of polyQ protein aggregation (AID 1604); conditions: polyglutamine-induced protein aggregation inhibition assay; stronger effect = higher value; tested at 2.5 µM
# [6] = enhancers of glutamate uptake in motor neurons, MN-1 cell line (AID 1612); conditions: MN-1 motor neuron cells, stronger effect = higher value;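 also: tested at 1 µM final; 0% = mean of DMSO vehicle wells on each plate; positive means more glutamate uptake than control and negative means less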
# [7] = reducers of polyQ inclusions in PC12 cells, cell-based, NGF-treated PC12, GFPQ80 (AID 1614); conditions: PC12 NGF-treated GFP-polyQ80 inclusion reduction;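 also: lower means fewer inclusions and 0 means no inclusions at all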
# [8] = suppressors of polyglutamine aggregation in yeast, 75Q-TubH (AID 1616); conditions: S. cerevisiae 75Q-TubH polyglutamine aggregation suppression; stronger effect = higher value
# [9] = target: ATP-dependent translocase ABCB1 (Homo sapiens) (UniProt P08183); assay: MDR1 (ABCB1) efflux transporter inhibition, cell-based (AID 377; in the data active = fluorescence slope change above about 50%); conditions: MDR1-expressing cells, fluorescent substrate accumulation slope; stronger effect = higher value; concentration not given here
# Sequence of ATP-dependent translocase ABCB1 (Homo sapiens) (P08183 whole entry, looked up): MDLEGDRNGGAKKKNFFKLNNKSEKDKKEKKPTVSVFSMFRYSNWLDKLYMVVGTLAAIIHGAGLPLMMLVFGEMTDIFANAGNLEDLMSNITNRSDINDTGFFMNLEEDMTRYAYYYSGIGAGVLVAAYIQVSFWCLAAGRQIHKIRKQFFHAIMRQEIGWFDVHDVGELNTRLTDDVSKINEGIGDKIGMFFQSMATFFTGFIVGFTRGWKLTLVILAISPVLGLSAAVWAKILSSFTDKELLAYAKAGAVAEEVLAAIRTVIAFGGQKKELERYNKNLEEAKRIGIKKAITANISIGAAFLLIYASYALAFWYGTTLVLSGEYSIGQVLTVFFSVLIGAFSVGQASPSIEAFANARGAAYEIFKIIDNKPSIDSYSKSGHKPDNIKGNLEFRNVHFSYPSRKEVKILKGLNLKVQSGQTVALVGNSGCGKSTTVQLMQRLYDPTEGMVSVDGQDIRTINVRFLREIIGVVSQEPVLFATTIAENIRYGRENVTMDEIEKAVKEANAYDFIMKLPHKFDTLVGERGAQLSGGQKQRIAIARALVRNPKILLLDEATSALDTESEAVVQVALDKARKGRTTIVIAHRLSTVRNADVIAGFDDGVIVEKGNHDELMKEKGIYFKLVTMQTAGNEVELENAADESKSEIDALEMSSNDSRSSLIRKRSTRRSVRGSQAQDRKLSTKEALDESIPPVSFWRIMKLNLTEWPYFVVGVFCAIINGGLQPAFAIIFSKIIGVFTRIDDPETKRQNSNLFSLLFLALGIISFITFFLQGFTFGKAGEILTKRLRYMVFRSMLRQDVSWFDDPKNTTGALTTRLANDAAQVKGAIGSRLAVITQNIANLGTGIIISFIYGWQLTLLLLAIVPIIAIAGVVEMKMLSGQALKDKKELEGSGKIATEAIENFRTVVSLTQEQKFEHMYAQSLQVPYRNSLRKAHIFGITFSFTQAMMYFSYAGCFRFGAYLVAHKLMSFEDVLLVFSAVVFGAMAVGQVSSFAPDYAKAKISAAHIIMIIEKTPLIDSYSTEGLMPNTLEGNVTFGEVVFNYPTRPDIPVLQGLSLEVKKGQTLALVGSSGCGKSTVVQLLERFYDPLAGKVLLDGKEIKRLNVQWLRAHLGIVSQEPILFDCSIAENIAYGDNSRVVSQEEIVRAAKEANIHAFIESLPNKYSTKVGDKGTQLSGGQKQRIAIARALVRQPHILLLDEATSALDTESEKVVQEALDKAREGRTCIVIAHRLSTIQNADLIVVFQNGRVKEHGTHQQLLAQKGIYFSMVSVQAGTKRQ
# [10] = LFS_MB_1R medulloblastoma cell growth inhibition, synergistic combos for chromothripsis tumors, cisplatin or BGB combos (AID 1671452); conditions: LFS_MB_1R medulloblastoma cells, stronger effect = higher value;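 also: cells exposed for 96 hours before readout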
# [11] = CRL2098 osteosarcoma cell growth inhibition, synergistic combos for chromothripsis tumors, BGB or cisplatin IC20 combos (AID 1671454); conditions: CRL2098 osteosarcoma cells, drug combinations, stronger effect = higher value;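 also: cells exposed for 96 h before readout; 0% = vehicle DMSO and 100% = killing by high DMSO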
# [12] = HD-MB03 medulloblastoma cell growth inhibition, synergistic combos for chromothripsis tumors, BGB or cisplatin IC20 combos (AID 1671455; in the data active = inhibition above about 83%;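 also: 0% = vehicle DMSO and 100% = high DMSO as cytotoxic control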); conditions: HD-MB03 medulloblastoma cells, stronger effect = higher value
# [13] = UWB1.289 ovarian carcinoma cell growth inhibition, synergistic combos for chromothripsis tumors, BGB or cisplatin combos (AID 1671456); conditions: UWB1.289 ovarian carcinoma cells, stronger effect = higher value;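 also: cells exposed to compound for four days; 0% = vehicle DMSO and 100% = killing by high DMSO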
# [14] = LFS_MB_2R medulloblastoma cell growth inhibition, synergistic combos for chromothripsis tumors, cisplatin combos (AID 1671457); conditions: LFS_MB_2R medulloblastoma cells, stronger effect = higher value;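 also: cells exposed to compound for four days before readout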
# [15] = UWB1.289_BRCA1 ovarian cancer growth, cell-based, BGB or cisplatin combinations (AID 1671459); conditions: UWB1.289 BRCA1 ovarian carcinoma, drug combinations, stronger effect = higher value
# [16] = human astrocyte viability loss, single and combined drugs, cytotoxicity control for chromothriptic childhood tumor combination screen, cell-based, BGB or cisplatin IC20 combos (AID 1671460); conditions: Human astrocytes, drug combinations, stronger effect = higher value;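 also: cells exposed to compounds for 96 hours before viability readout; 0% = vehicle and 100% = killing control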
# [17] = inhibitors of Cryptococcus chitosan production, flow cytometry, Cibacron Brilliant Red staining (AID 1347148; call rule not given here;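 also: compound exposure lasted three days at 37 degrees C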); conditions: Cryptococcus neoformans chitosan, stronger effect = lower value; at 10 µM unless noted
# [18] = Cy5 fluorescence interference with SSB-bound oligo, artefact control for HCV NS3 helicase inhibitor project, biochemical, NIH Clinical Collection, E. coli SSB (AID 743268; call rule not given here)
# [19] = test system: Hepatitis C virus NS3 helicase; assay: HCV NS3 helicase inhibitors, primary screen, biochemical, fluorescence polarization, NIH Clinical Collection (AID 743270; call rule not given here); conditions: NS3 helicase binding to Cy5-dT15 DNA, stronger effect = higher value, concentration not given here
# [20] = target: Single-stranded DNA-binding protein (Escherichia coli (strain K12)) (UniProt P0AGE0); assay: E. coli SSB displacement from DNA, counter-screen for HCV NS3 helicase inhibitor project, biochemical, fluorescence polarization, NIH Clinical Collection (AID 743271; in the data active = inhibition above about 28%); conditions: stronger effect = higher value, concentration not given here
# [21] = measured here: combination with BGB IC40, at 0.05 µM
# [22] = measured here: combination with cisplatin, at 0.5 µM
# [23] = measured here: combination with cisplatin, at 5 µM
# [24] = measured here: combination with BGB at IC20, at 0.5 µM
# [25] = measured here: combination with cisplatin at IC20, at 0.5 µM
# [26] = measured here: combo with BGB at IC20, at 0.5 µM
# [27] = measured here: combo with cisplatin at IC20, at 0.5 µM
# [28] = measured here: inhibition with BGB combination, at 0.05 µM
# [29] = measured here: inhibition with cisplatin combination, at 0.05 µM
# [30] = BGB combination, concentration series, at 5 µM
# [31] = cisplatin combination, concentration series, at 5 µM
# [32] = measured here: combo with BGB IC20, at 0.5 µM
# [33] = measured here: combo with cisplatin IC20, at 0.5 µM
structure (smiles),measurement,setting,value
CC(=O)OCC(=O)[C@@]1(O)CCC2C3CCC4=CC(=O)CC[C@]4(C)C3[C@@H](O)C[C@@]21C (some centres not stated),inhibition,[1],6.86%
same,score,[2],1.36
same,rescue above control,[3],-8.68
same,cytochrome c release ratio,[4],1.12
same,inhibition of aggregation,[5],66.2%
same,glutamate uptake change,[6],16.2%
same,inclusion score,[7],2
same,aggregation suppression score,[8],0.966
CC[C@@H](CO)NCCN[C@@H](CC)CO,inhibition,[1],-11.7%
same,score,[2],1.09
same,rescue above control,[3],2.87
same,cytochrome c release ratio,[4],1.07
same,inhibition of aggregation,[5],43.6%
same,glutamate uptake change,[6],-22.3%
same,inclusion score,[7],2
same,aggregation suppression score,[8],1.18
O=C(O)CN(CC(=O)O)Cc1cc2c(-c3ccccc3C(=O)O)c3cc(CN(CC(=O)O)CC(=O)O)c(=O)cc-3oc2cc1O,inhibition,[1],-215%
same,score,[2],1.05
same,rescue above control,[3],-5.14
same,cytochrome c release ratio,[4],0.86
same,inhibition of aggregation,[5],0%
same,glutamate uptake change,[6],13.5%
same,inclusion score,[7],0
same,aggregation suppression score,[8],0.687
CN(C)CCCOc1nn(Cc2ccccc2)c2ccccc12,fluorescence slope change,[9],153% (active)
Nc1ncn([C@H]2C[C@H](O)[C@@H](CO)O2)c(=O)n1,inhibition,[10]; at 0.5 µM,-7.33% (inactive)
same,inhibition,[10]; [21],-12.1%
same,inhibition,[10]; [22],-1.56%
same,inhibition,[10]; [23],-10.1%
same,inhibition,[11]; at 0.5 µM,-25.9% (inactive)
same,inhibition,[11]; [24],-12.6%
same,inhibition,[11]; [25],-67.9%
same,inhibition,[12]; at 0.5 µM,30.9% (inactive)
same,inhibition,[12]; [26],47.3%
same,inhibition,[12]; [27],31.6%
same,inhibition,[13]; at 0.5 µM,16.5% (inactive)
same,inhibition,[13]; [28],5.24%
same,inhibition,[13]; [29],-1.44%
same,inhibition,[14]; at 0.5 µM,-4.56% (inactive)
same,inhibition,[14]; [22],-4.46%
same,inhibition,[14]; [23],0.176%
same,inhibition,[15]; [30],32.1%
same,inhibition,[15]; at 0.5 µM,25% (inactive)
same,inhibition,[15]; [31],40.5%
same,inhibition,[16]; at 0.5 µM,26.9% (inactive)
same,inhibition,[16]; [32],27.2%
same,inhibition,[16]; [33],20.4%
CC1=C(/C=C/C(C)=C/C=C/C(C)=C/C(=O)Nc2ccc(O)cc2)C(C)(C)CCC1,fold fluorescence,[17],6.05 (inactive)
CC(=O)NC(Cc1ccccc1)C(=O)O (configuration not stated),inhibition,[1],6.15%
same,score,[2],1.35
same,rescue above control,[3],4.38
same,cytochrome c release ratio,[4],0.42
same,inhibition of aggregation,[5],85.9%
same,glutamate uptake change,[6],12.1%
same,inclusion score,[7],2
same,aggregation suppression score,[8],1.23
COc1cc(N)c(Cl)cc1C(=O)NC1CCN(CCCOc2ccc(F)cc2)CC1OC (configuration not stated),fluorescence slope change,[9],62% (active)
CC(C)=CCC/C(C)=C/CO,inhibition,[1],23.2%
same,score,[2],1.12
same,rescue above control,[3],3.94
same,cytochrome c release ratio,[4],1.17
same,inhibition of aggregation,[5],60.6%
same,glutamate uptake change,[6],5.29%
same,inclusion score,[7],2
same,aggregation suppression score,[8],1.02
Nc1nc(Cl)nc2c1ncn2[C@@H]1O[C@H](CO)[C@@H](O)[C@@H]1F,inhibition,[10]; at 0.5 µM,-12.4% (inactive) and -0.15% (inactive)
same,inhibition,[10]; [21],-16.1% and -38.3%
same,inhibition,[10]; [22],76.7% and 60.5%
same,inhibition,[10]; [23],89.1% and 86.1%
same,inhibition,[11]; at 0.5 µM,79.4% (inactive) and 75.9% (inactive)
same,inhibition,[11]; [24],67.5% and 66%
same,inhibition,[11]; [25],88.5% and 80.9%
same,inhibition,[12]; at 0.5 µM,92.5% (active) and 92.1% (active)
same,inhibition,[12]; [26],86.9% and 84.3%
same,inhibition,[12]; [27],96.9% and 97.4%
same,inhibition,[13]; at 0.5 µM,42.4% (inactive) and 38.2% (inactive)
same,inhibition,[13]; [28],-20.1% and -11.3%
same,inhibition,[13]; [29],-17.8% and -24.8%
same,inhibition,[14]; at 0.5 µM,9.11% (inactive) and 33.6% (inactive)
same,inhibition,[14]; [22],55% and 57.2%
same,inhibition,[14]; [23],80.6% and 87.7%
same,inhibition,[15]; [30],76.8% and 56.9%
same,inhibition,[15]; at 0.5 µM,50.9% (inactive) and 49.8% (inactive)
same,inhibition,[15]; [31],99% and 94.5%
same,inhibition,[16]; at 0.5 µM,68.3% (inactive) and 72.7% (inactive)
same,inhibition,[16]; [32],68.2% and 76%
same,inhibition,[16]; [33],58.4% and 59.2%
CCN(CC)CCOc1ccc2c(c1)C(=O)c1cc(OCCN(CC)CC)ccc1-2,inhibition,[1],-90.6%
same,score,[2],1.3
same,rescue above control,[3],-4.59
same,cytochrome c release ratio,[4],0.81
same,inhibition of aggregation,[5],63.2%
same,glutamate uptake change,[6],22.5%
same,aggregation suppression score,[8],1.61
CN(C)C/C=C(/c1ccc(Br)cc1)c1cccnc1,fluorescence slope change,[9],159% (active)
CC#C[C@]1(O)CC[C@H]2[C@@H]3CCC4=CC(=O)CCC4=C3[C@@H](c3ccc(N(C)C)cc3)C[C@@]21C,fluorescence slope change,[9],142% (active)
same,fluorescence ratio,[18],0.97 (inactive)
same,inhibition,[19],2.4% (inactive)
same,inhibition,[20],-1.18% (inactive)
C[C@@H](CN1CC(=O)NC(=O)C1)N1CC(=O)NC(=O)C1,inhibition,[10]; at 0.5 µM,-13.2% (inactive)
same,inhibition,[10]; [21],-25.5%
same,inhibition,[10]; [22],-32.2%
same,inhibition,[10]; [23],-35.9%
same,inhibition,[11]; at 0.5 µM,-49.6% (inactive)
same,inhibition,[11]; [24],-22.2%
same,inhibition,[11]; [25],-110%
same,inhibition,[12]; at 0.5 µM,-16.4% (inactive)
same,inhibition,[12]; [26],-23.7%
same,inhibition,[12]; [27],-12.8%
same,inhibition,[13]; at 0.5 µM,-10.9% (inactive)
same,inhibition,[13]; [28],-2.15%
same,inhibition,[13]; [29],-21.4%
same,inhibition,[14]; at 0.5 µM,-10.5% (inactive)
same,inhibition,[14]; [22],-11.4%
same,inhibition,[14]; [23],-5.98%
same,inhibition,[15]; [30],-10.8%
same,inhibition,[15]; at 0.5 µM,-7.98% (inactive)
same,inhibition,[15]; [31],-4.24%
same,inhibition,[16]; at 0.5 µM,0.89% (inactive)
same,inhibition,[16]; [32],-5.32%
same,inhibition,[16]; [33],12.3%
FC(F)(F)c1ccccc1-n1ccnc1,fold fluorescence,[17],8.97 [at 235.7 µM] (inactive)
NS(=O)(=O)c1cc(Cl)c(Cl)c(S(N)(=O)=O)c1,fluorescence slope change,[9],82.9% (active)
CCCCCOC(=O)Nc1nc(=O)n([C@@H]2O[C@H](C)[C@@H](O)[C@H]2O)cc1F,inhibition,[10]; at 0.5 µM,-36.3% (inactive) and -17.9% (inactive)
same,inhibition,[10]; [21],-77.2% and -11.6%
same,inhibition,[10]; [22],-36.7% and -43%
same,inhibition,[10]; [23],-42.5% and -67.7%
same,inhibition,[11]; at 0.5 µM,-110% (inactive) and -37.4% (inactive)
same,inhibition,[11]; [24],-124% and -32.3%
same,inhibition,[11]; [25],-103% and -72.6%
same,inhibition,[12]; at 0.5 µM,-17.2% (inactive) and -2.76% (inactive)
same,inhibition,[12]; [26],-8.55% and -7.81%
same,inhibition,[12]; [27],-34.6% and 2.4%
same,inhibition,[13]; at 0.5 µM,-11.5% (inactive) and 9.77% (inactive)
same,inhibition,[13]; [28],-37.1% and -7.89%
same,inhibition,[13]; [29],-5.98% and 11.7%
same,inhibition,[14]; at 0.5 µM,-21.1% (inactive) and -14.8% (inactive)
same,inhibition,[14]; [22],-19.7% and -16.3%
same,inhibition,[14]; [23],-95.1% and -10.2%
same,inhibition,[15]; [30],-26.2% and 5.45%
same,inhibition,[15]; at 0.5 µM,-11.8% (inactive) and 4.86% (inactive)
same,inhibition,[15]; [31],-6.41% and 4.95%
same,inhibition,[16]; at 0.5 µM,-8.94% (inactive) and 6.03% (inactive)
same,inhibition,[16]; [32],-11% and -1.61%
same,inhibition,[16]; [33],-23.1% and 9.49%
CC(C)CC(=O)N[C@H](C(=O)N[C@H](C(=O)N[C@@H](CC(C)C)[C@@H](O)CC(=O)N[C@@H](C)C(=O)N[C@@H](CC(C)C)[C@@H](O)CC(=O)O)C(C)C)C(C)C (Isovaleryl-VV[Sta]A[Sta]-OH),fold fluorescence,[17],4.93 [at 72.9 µM] (inactive)
CCCCCCCCCCCCCCCC(=O)NCCO,fold fluorescence,[17],4.46 (inactive)
